Data on 16 molecules can be found in PubChem BioAssay.

For some of these results: Potency and affinity values are given separately. Calls of active or inactive are those of the source.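 The calls were made as follows, unless noted: active = fluorescence ratio normalized to control raised more than 50% in primary screen plus both repeat runs; inactive = the rest.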

The subject of assay [1] is TRPC4 beta (transient receptor potential cation channel C4), mouse. Put plainly: activators of mouse TRPC4 channel, confirmation, cell-based, Fluo4 calcium, HEK293 TRPC4beta/mu-opioid, duplicates, 10 µM (AID 2426). The following applies: Fluo4 calcium fluorescence, at 10 µM; hits give high values.
In assay [2] the test system is transient receptor potential cation channel C4 beta (TRPC4), mouse. Put plainly: activators of mouse TRPC4 channel, confirmation, cell-based, second round, Fluo4, HEK293 TRPC4beta/mu-opioid, 1 µM (AID 2461;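 active = primary screen active and over 50% activation in each of two duplicate runs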). The conditions noted are these: Fluo4 calcium fluorescence, at 1 µM; hits give high values.
Assay [3] relates to TRPC4 (transient receptor potential cation channel C4 beta), mouse. Put plainly: positive allosteric modulators of mouse TRPC4, confirmation, cell-based, second round, Fluo-4, HEK293 TRPC4beta/mu-opioid, 1 µM (AID 2554;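 active = primary screen hit whose fluorescence ratio, in both repeats, exceeds the weak agonist control mean by 3 SD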). The following applies: DAMGO EC20, Fluo-4 calcium flux, at 1 µM; hits give high values. On the technique in general: Calcium assays in cells follow changes in intracellular calcium, usually with a dye or a luminescent sensor.

The subject of assay [4] is TRPC4 beta (transient receptor potential cation channel C4), mouse. Kind of assay: positive allosteric modulators of mouse TRPC4, confirmation, cell-based, Fluo-4, HEK293 TRPC4beta/mu-opioid (AID 2555;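 active = primary screen hit whose calcium fluorescence ratio, in both repeats, exceeds the weak agonist control mean by 3 SD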). The conditions noted are these: DAMGO EC20, Fluo-4 calcium flux, at 10 µM; hits give high values.
Assay [5] has as its target Short transient receptor potential channel 4 (Mus musculus) (UniProt Q9QUQ5). Kind of assay: inhibitors of mouse TRPC4 channel, confirmation, cell-based, Fluo4, HEK293 TRPC4beta/mu-opioid (AID 2636;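 active = calcium signal cut by more than 3 SD below the full-agonist control yet still positive, in both repeats and the earlier primary screen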). The conditions noted are these: DAMGO, Fluo4 calcium flux, at 10 µM; hits give high values.
The target is the same in assay [6]. Kind of assay: inhibitors of mouse TRPC4 channel, confirmation, cell-based, second round, Fluo4, HEK293 TRPC4beta/mu-opioid, 1 µM (AID 2637;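 active = calcium signal ratio cut to more than 3 SD under the fully stimulated control mean yet still positive, in both repeats and the primary screen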;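 as to inhibition: percent of integrated ratio relative to wells lacking test compound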). The conditions noted are these: Fluo4 calcium flux, DAMGO, at 1 µM; hits give high values.
The target is the same in assay [7]. Put plainly: mouse TRPC4 channel activators, dose response, cell-based, HEK293 TRPC4/mu-opioid, Fluo-4 calcium (AID 434937;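 active = primary screen activator hit with a dose response curve and TRPC4 channel activation at any tested dose; inactive = no activation, no dose response, or not a primary hit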).
Assay [8] shares this target. Put plainly: TRPC4 positive allosteric modulators, dose response, cell-based, HEK293 TRPC4/mu-opioid, Fluo-4 calcium, EC20 DAMGO (AID 434941;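 active = earlier screen potentiator hit that boosts the TRPC4 ion channel at some dose, with a dose response; inactive = no potentiation, no dose response, or not a prior hit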;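 also: calcium entry triggered by an EC20 dose of DAMGO at the co-expressed mu-opioid receptor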).
The target in assay [9] is Short transient receptor potential channel 6 (Mus musculus) (UniProt Q61143). Put plainly: inhibition of mouse TRPC6 channel, confirmation, selectivity assay for TRPC4 inhibitor project, cell-based, HEK293, membrane potential dye, duplicate (AID 434948;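 active = active in primary screen and both duplicates, each dropping signal beyond three positive-control SD with fluorescence still positive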). The conditions noted are these: HEK293 TRPC6, membrane potential dye fluorescence, at 10 µM, stimulated with maximal-effect acetylcholine; hits give high values.
Short transient receptor potential channel 6 (Mus musculus), sequence (Q61143 whole entry, looked up): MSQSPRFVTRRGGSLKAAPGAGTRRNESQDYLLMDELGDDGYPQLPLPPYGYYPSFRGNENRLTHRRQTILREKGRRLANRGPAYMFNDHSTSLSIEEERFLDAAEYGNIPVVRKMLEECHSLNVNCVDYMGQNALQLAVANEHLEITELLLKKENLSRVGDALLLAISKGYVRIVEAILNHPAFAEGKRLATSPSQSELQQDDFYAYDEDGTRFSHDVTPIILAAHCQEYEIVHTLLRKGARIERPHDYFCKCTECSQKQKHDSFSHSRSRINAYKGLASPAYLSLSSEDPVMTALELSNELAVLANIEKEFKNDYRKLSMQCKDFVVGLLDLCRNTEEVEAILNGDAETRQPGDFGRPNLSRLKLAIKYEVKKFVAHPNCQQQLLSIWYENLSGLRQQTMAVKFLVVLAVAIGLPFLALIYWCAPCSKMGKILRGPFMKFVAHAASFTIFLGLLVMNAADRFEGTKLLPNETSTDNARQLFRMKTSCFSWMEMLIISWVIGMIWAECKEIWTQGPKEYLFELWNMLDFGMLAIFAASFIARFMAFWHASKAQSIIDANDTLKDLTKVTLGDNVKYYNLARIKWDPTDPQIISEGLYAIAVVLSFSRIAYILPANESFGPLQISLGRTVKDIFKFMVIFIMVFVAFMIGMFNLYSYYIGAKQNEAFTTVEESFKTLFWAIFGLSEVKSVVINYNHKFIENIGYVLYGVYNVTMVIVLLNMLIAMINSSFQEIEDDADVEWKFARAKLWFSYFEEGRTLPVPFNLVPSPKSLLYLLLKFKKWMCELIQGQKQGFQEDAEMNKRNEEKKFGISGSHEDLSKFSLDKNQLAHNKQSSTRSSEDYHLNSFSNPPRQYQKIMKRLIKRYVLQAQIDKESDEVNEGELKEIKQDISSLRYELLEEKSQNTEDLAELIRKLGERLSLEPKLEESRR

For assay [10] the target is unchanged. Kind of assay: activation of mouse TRPC6 channel, confirmation, selectivity assay for TRPC4 activator project, cell-based, HEK293, membrane potential dye, duplicate (AID 434950;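 active = membrane potential signal rise above negative control mean plus 3 SD in both duplicates, also active in the earlier TRPC4 screen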). The following applies: HEK293 TRPC6, membrane potential fluorescence, at 10 µM; hits give high values.
Assay [11] shares this target. Kind of assay: TRPC6 potentiation by TRPC4 potentiator hits, confirmation, selectivity assay for TRPC4 potentiator project, HEK293 cells, membrane potential dye, duplicate (AID 434952;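 active = compound raising the membrane signal above positive-control mean plus 3 SD in both repeats, and a primary screen hit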). The conditions noted are these: HEK293 TRPC6, membrane potential dye fluorescence, at 10 µM, maximal acetylcholine added after compound; hits give high values.
Assay [12] concerns the target Short transient receptor potential channel 4 (Mus musculus) (UniProt Q9QUQ5). Kind of assay: calcium flux activators in TRPC4/5HT1a cells, counter-screen for TRPC4 activator project, cell-based, second counter screen, HEK293 TRPC4/5HT1a, Fluo-4 (AID 434977;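 active = calcium signal rise above buffer-control mean plus 5 SD in both duplicates, and also a hit in the primary screen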). The conditions noted are these: Fluo-4 calcium flux, at 10 µM; hits give high values.
A short description of assay [13]: calcium flux inhibitors in TRPC4/5HT1a cells, confirmation, counter-screen for TRPC4 inhibitor project, cell-based, second counter screen, HEK293 TRPC4/5HT1a, Fluo-4 (AID 434978;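 active = primary screen active whose calcium signal fell more than 3 SD beyond the full-serotonin control mean in both duplicate plates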;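 as to outcome: serotonin given first at submaximal then at maximal dose after compound preincubation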). The following applies: Fluo-4 calcium flux, at 10 µM, serotonin added to trigger calcium flux; hits give high values.
Assay [14] relates to TRPC4 (mouse), co-expressed with 5HT1a in HEK293. Put plainly: calcium flux potentiators in TRPC4/5HT1a cells, confirmation, counter-screen for TRPC4 potentiator project, cell-based, second counter screen, HEK293 TRPC4/5HT1a, Fluo-4 (AID 434979;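 active = signal rise over 3 SD above mean of control wells given weak agonist, in both repeats and first screen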). The following applies: Fluo-4 calcium flux, at 10 µM, serotonin added at its EC20 dose; hits give high values.
Assay [15] can be described thus: calcium flux activation in mu-opioid HEK293 cells, confirmation, counter-screen for TRPC4 activator project, cell-based, HEK293 mu-opioid receptor line (AID 449723;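 active = hit in primary screen, with calcium signal over 5 SD above buffer well mean in both duplicates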;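 also: counter screen cells carry the mu-opioid receptor alone and lack TRPC4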). The conditions noted are these: Fluo-4 calcium fluorescence, at 10 µM; hits give high values.
Assay [16] can be described thus: calcium flux enhancement in mu-opioid HEK293 cells, confirmation, counter-screen for TRPC4 allosteric potentiator project, cell-based, HEK293 mu-opioid receptor line (AID 449724;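 active = calcium signal rise more than 3 SD above the low-dose agonist control mean, in both duplicate plates and the primary screen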;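 also: HEK293 cells carrying mu-opioid receptor only with no TRPC4 channel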). The following applies: Fluo-4 calcium flux, at 10 µM, compound added before EC20 DAMGO stimulus; hits give high values.

Short transient receptor potential channel 4 (Mus musculus), sequence (Q9QUQ5 whole entry, looked up): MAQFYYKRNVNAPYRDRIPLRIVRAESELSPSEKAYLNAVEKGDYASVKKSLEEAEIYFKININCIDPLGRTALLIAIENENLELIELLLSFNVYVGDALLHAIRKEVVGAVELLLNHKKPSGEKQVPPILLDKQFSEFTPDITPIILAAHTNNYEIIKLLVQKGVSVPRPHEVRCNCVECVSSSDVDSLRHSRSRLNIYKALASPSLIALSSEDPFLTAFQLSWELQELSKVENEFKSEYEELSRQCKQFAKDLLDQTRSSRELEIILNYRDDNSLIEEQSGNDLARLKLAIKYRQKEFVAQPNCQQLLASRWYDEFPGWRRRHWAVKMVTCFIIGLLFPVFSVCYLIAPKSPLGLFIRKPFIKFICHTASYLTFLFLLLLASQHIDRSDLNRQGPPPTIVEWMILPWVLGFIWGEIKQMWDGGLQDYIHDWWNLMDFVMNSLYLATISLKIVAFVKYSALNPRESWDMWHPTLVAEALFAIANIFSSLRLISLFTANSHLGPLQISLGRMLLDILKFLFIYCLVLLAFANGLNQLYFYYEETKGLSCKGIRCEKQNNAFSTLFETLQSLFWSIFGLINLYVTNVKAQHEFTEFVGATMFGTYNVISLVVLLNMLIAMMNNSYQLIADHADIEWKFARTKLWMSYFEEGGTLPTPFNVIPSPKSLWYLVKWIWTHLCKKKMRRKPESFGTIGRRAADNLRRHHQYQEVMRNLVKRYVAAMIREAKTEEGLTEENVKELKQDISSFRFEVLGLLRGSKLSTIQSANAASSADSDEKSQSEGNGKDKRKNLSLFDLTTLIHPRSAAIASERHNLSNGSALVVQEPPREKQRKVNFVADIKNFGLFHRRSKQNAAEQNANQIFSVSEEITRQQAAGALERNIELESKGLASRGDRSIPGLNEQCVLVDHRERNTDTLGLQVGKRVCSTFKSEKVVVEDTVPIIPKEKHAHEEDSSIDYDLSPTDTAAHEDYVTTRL

`CCCn1c(=O)c2ccccc2n2c(SCCOc3ccc(C)cc3)nnc12`: the outcome in assay [1], in assay [2], in [3], in [4], in [6] and in assay [7] was inactive. The result in assay [8], in assay [9], in assay [10], in [11], in [12] and in assay [14] was inactive. Also, the result in assay [15] and in [16] was inactive. Also, the inhibition was 77% (active) in assay [5] and 46.3% (active) in [13].
Consider `O=C(CN1CCCCCC1)N1c2ccccc2Sc2ccccc21`, for which the outcome in [1], in assay [2], in assay [3], in assay [4], in [7] and in [8] was inactive. Moreover, the molecule was classed as inactive in assay [10], in assay [11], in assay [12], in assay [14], in [15] and in [16]. Also, the inhibition in assay [5] was 79% (active); in assay [6], 56% (active); in assay [9], 21% (active); in assay [13], 29.7% (active).
For the molecule `C#Cc1ccc(CN2CCCC(C(=O)Nc3ccccc3Oc3cccnc3)C2)cc1` (stereo unspecified), the result in assay [1], in [2], in assay [3], in [4], in assay [7] and in [8] was inactive. Also, the outcome in assay [9], in assay [10], in assay [11], in assay [12], in [14] and in assay [15] was inactive. Further, the outcome in assay [16] was inactive. The inhibition is 92% (active) in assay [5], 39% (active) in assay [6] and 21.7% (active) in [13].
Turning to `COc1cccc(Cn2c(Oc3ccccc3)nc3c2c(=O)n(C)c(=O)n3C)c1`, the result in assay [1], in assay [2], in [3], in assay [4], in assay [7] and in assay [8] was inactive. In addition, the outcome in [9], in assay [10], in assay [11], in assay [12], in assay [14] and in [15] was inactive. In addition, the result in assay [16] was inactive. In addition, the figures for the inhibition in assay [5], in assay [6] and in assay [13] were 81% (active), 43% (active) and 40.4% (active), respectively.
Take `Oc1ccc(CN2CCCCC2)nc1-c1ccccc1`: the outcome in [1], in assay [2], in assay [3], in assay [4], in [7] and in [8] was inactive. For the same molecule, the result in assay [9], in assay [10], in [11], in assay [12], in assay [14] and in assay [15] was inactive. Moreover, the result in [16] was inactive. The inhibition was 92% (active) in assay [5], 43% (active) in assay [6] and 31.7% (active) in assay [13].
With `COc1ccc(Cn2nnnc2C(c2cc3cc(C)ccc3[nH]c2=O)N2CCN(C)CC2)cc1` (stereo unspecified), the outcome in assay [1], in assay [2], in [3], in assay [4], in [6] and in [7] was inactive. In addition, the result in [8], in assay [9], in assay [10], in [11], in [12] and in assay [13] was inactive. The result in assay [14], in assay [15] and in assay [16] was inactive. Further, the inhibition in assay [5] is 83% (active).
For `Cc1oc(-c2ccoc2)nc1CN(Cc1ccccc1)CC1CC1`, the result in assay [1], in [2], in assay [3], in [4], in [6] and in [7] was inactive. The outcome in assay [8], in assay [9], in [10], in assay [11], in [12] and in [13] was inactive. In addition, the outcome in assay [14], in assay [15] and in [16] was inactive. For the same molecule, the inhibition in assay [5] was 95% (active).
For `CCOC(=O)c1c(N)sc(C(O)(C(F)(F)F)C(F)(F)F)c1-c1ccccc1`, the outcome in [1], in assay [2], in [3], in assay [4], in [6] and in assay [7] was inactive. In addition, the outcome in assay [8], in assay [9], in assay [10], in assay [11], in [12] and in assay [14] was inactive. In addition, the result in [15] and in [16] was inactive. Also, the values for the inhibition in [5] and in assay [13] were 66% (active) and 36.8% (active), respectively.
On to `Cc1ncsc1CCOC(=O)C12CC3CC(CC(C3)C1)C2`, for which the outcome in assay [1], in [2], in assay [3], in assay [4], in assay [6] and in [7] was inactive. Also, the result in assay [8], in [9], in [10], in [11], in [12] and in assay [14] was inactive. The result in assay [15] and in [16] was inactive. Also, the inhibition is 94% (active) in assay [5] and 17.8% (active) in assay [13].
In the case of `OCC(Cc1ccccc1)NCc1ccccc1C(F)(F)F` (stereo unspecified), the outcome in assay [1], in assay [2], in assay [3], in assay [4], in assay [6] and in [7] was inactive. The result in [8], in assay [9], in assay [10], in assay [11], in [12] and in assay [13] was inactive. Moreover, the result in [14], in assay [15] and in assay [16] was inactive. Further, the inhibition in [5] is 60% (active).
As for `CCn1c(=O)n(CCOC)c(=O)c2c3c(sc21)CCCC3`, the outcome in assay [1], in assay [2], in assay [3], in [4], in [7] and in assay [8] was inactive. The call in assay [9], in assay [10], in assay [11], in assay [12], in [14] and in assay [15] was inactive. Besides, the result in assay [16] was inactive. The inhibition in assay [5] was 91% (active); in assay [6], 58% (active); in assay [13], 16.2% (active).
Consider `CCOc1ccccc1N(CC)C(=O)c1nn(C)c2c1CSc1ccccc1-2`, for which the outcome in assay [1], in assay [2], in assay [3], in assay [4], in [7] and in assay [8] was inactive. Also, the outcome in assay [9], in assay [10], in assay [11], in assay [12], in assay [14] and in assay [15] was inactive. Also, the result in assay [16] was inactive. The figures for the inhibition in [5], in [6] and in assay [13] were 95% (active), 40% (active) and 18.7% (active), respectively.
Take `COc1ccc(CN2CCN(C(=O)c3ccc(F)cc3)CC2)c(OC)c1`: the result in [1], in assay [2], in assay [3], in assay [4], in assay [7] and in [8] was inactive. In addition, the molecule was classed as inactive in assay [9], in assay [10], in [11], in [12], in assay [14] and in assay [15]. The outcome in assay [16] was inactive. Also, the values for the inhibition in assay [5], in [6] and in [13] were 93% (active), 57% (active) and 35.3% (active), respectively.
`CSCCNC(=O)c1ccc(OC2CCN(CCc3ccccc3)CC2)cc1`: the outcome in assay [1], in [2], in [3], in [4], in assay [5] and in [7] was inactive. In addition, the result in assay [8], in assay [9], in [10], in [11], in assay [12] and in assay [13] was inactive. The result in assay [14], in assay [15] and in [16] was inactive. Also, the inhibition in [6] is 65% (active).
Turning to `Fc1ccc(CN2CCC(Cc3ccccc3)CC2)cc1F`, the outcome in [1], in [2], in [3], in [4], in assay [6] and in [7] was inactive. Also, the outcome in [8], in [9], in assay [10], in assay [11], in assay [12] and in assay [14] was inactive. The result in [15] and in assay [16] was inactive. Further, the inhibition is 89% (active) in [5] and 25.9% (active) in [13].
Turning to `O=C(OC1C2CCC1C1CN(CCc3ccccc3)CC12)c1ccccc1` (stereo unspecified), the result in assay [1], in [2], in [3], in assay [4], in [5] and in assay [7] was inactive. The result in assay [8], in [9], in assay [10], in [11], in assay [12] and in assay [13] was inactive. For the same molecule, the result in assay [14], in assay [15] and in [16] was inactive. In [6], the inhibition is 44% (active).

What is called inhibition is the change of the read-out against control, counted positive when it falls.
